# Laboratory results published in PubChem BioAssay (NCI).
# Compounds without any hit were thinned out: in the full panel of roughly 83,000, 20% have a hit.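 A percent growth of 40 corresponds to 60% growth inhibition; 0 means no net growth; -100 means all cells died. Active threshold: below 10.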 A number with no mark means an inactive call. Active and inactive are the calls of the source.
# Tests used:
# Assay in all cases: NCI-60 one-dose screen, 48 h (100 = growth as untreated, 0 = no growth, -100 = all killed)
# Settings in all cases: 10 µM unless noted
# [1] = tested on: DU-145 prostate
# [2] = tested on: K-562 leukemia
# [3] = tested on: MALME-3M melanoma
# [4] = tested on: MDA-MB-231 breast
# [5] = tested on: RXF 393 renal
# [6] = tested on: SF-268 CNS
# [7] = tested on: SF-295 CNS
# [8] = tested on: SF-539 CNS
# [9] = tested on: UACC-257 melanoma
# [10] = tested on: M14 melanoma
# [11] = tested on: HCT-15 colon
# [12] = tested on: HT29 colon
# [13] = tested on: SNB-75 CNS
# [14] = tested on: SNB-19 CNS
# [15] = tested on: U251 CNS
# [16] = tested on: PC-3 prostate
# [17] = tested on: SK-MEL-5 melanoma
# [18] = tested on: UACC-62 melanoma
# [19] = tested on: LOX IMVI melanoma
# [20] = tested on: SK-MEL-28 melanoma
Structure (SMILES),growth [1],growth [2],growth [3],growth [4],growth [5],growth [6],growth [7],growth [8],growth [9],growth [10],growth [11],growth [12],growth [13],growth [14],growth [15],growth [16],growth [17],growth [18],growth [19],growth [20]
O=C(CCCCCCN1CC(=O)N2[C@@H](c3ccccc3Cl)c3[nH]c4ccccc4c3C[C@H]2C1=O)NO,77.2%,25.7%,21.9%,63.1%,61.3%,89.9%,80.3%,60%,51.7%,49.3%,97.5%,57.6%,-1.06% (active),71.8%,60.1%,61.8%,46.9%,34%,14.7%,43.8%
N=C1C(c2nc(-c3ccc(Br)cc3)cs2)=C(O)CN1CC1CCCO1 (stereo not given),69.7%,64.1%,112%,90.9%,83%,87.9%,91.5%,81.4%,84.3%,91.5%,89.5%,97.5%,78.5%,87.4%,74.9%,7.86% (active),102%,105%,60.7%,107%
Cc1ccc2nc(NC(=O)CSc3nc(Nc4ccc([N+](=O)[O-])cc4)c(C#N)c(-c4ccccc4)n3)sc2c1,104%,87.6%,110%,93.7%,92.7%,93.7%,95.6%,92.8%,105%,114%,93.6%,96.7%,85.6%,93.9%,93.2%,93.8%,98%,86%,96.7%,109%
Cc1c(C)c2c(c(C)c1OCC(=O)O)CC[C@@](C)(CCC[C@@H](C)CCC[C@@H](C)CCCC(C)C)O2,6.97% [50 µM] (active),6.54% [50 µM] (active),-35.8% [50 µM] (active),-2.79% [50 µM] (active),-34.5% [50 µM] (active),-5.58% [50 µM] (active),35.8% [50 µM],-7.25% [50 µM] (active),38.7% [50 µM],-19.2% [50 µM] (active),-28.5% [50 µM] (active),6.19% [50 µM] (active),67.6% [50 µM],17% [50 µM],-30.3% [50 µM] (active),-16% [50 µM] (active),-77.1% [50 µM] (active),-75.2% [50 µM] (active),-83.9% [50 µM] (active),-15.1% [50 µM] (active)
N/C(=N/N=C/c1ccccc1)N/N=C\c1ccccc1,73.6%,21.8%,67.4%,76.3%,24.8%,76%,66.9%,58%,68.5%,26.8%,44.1%,27.7%,67.1%,74.6%,50.2%,64.3%,34.1%,70.5%,62.1%,71.9%
COC(=O)[C@]12CC[C@@H](C)[C@H](C)[C@@H]1C1=CC[C@@H]3[C@@]4(C)C(C=O)=C[C@@](C)(COS(C)(=O)=O)C4[C@H](O)C[C@@]3(C)[C@]1(C)CC2 (stereo not given in full),-93.6% (active),1.48% (active),-78.6% (active),-74.9% (active),-96.4% (active),-74.4% (active),-87.3% (active),-89.6% (active),-82.2% (active),-59.9% (active),-70.3% (active),-85.2% (active),-92.1% (active),-67.7% (active),-96.2% (active),-36% (active),-91.6% (active),-38.4% (active),-97.3% (active),-57.7% (active)
COc1cc(/C=C/C(=O)c2c(C)nc3ccccc3c2/C=C/c2ccc(C)cc2)cc(OC)c1OC,14.7%,12%,39.5%,16.6%,3.96% (active),44.7%,38.8%,19.5%,43.8%,23.9%,-19.4% (active),14%,22.7%,40.1%,20.9%,25.8%,26%,25.6%,-22.8% (active),20.3%
CC1=CN2C(=O)C3C4=C(CCCC4)SC3N=C2CN1c1c(C)cccc1C (stereo not given),104%,45.8%,89.7%,83.9%,67%,89.1%,81.6%,96.7%,99.4%,96.6%,49.8%,84%,106%,104%,65%,63.4%,87.2%,66.4%,79.2%,110%
COc1ccc(-c2cc(-c3cc(OC)c(OC)c(OC)c3)c(C#N)c(N3CCOCC3)n2)cc1O,59%,2.4% (active),126%,49.8%,41.3%,49.6%,41.6%,37.9%,90.3%,67.5%,23.5%,108%,30.1%,52.3%,51.1%,38.9%,60.8%,89.9%,13.7%,60%
COc1ccc(-c2nc(SCCC(C)C)nc(N/N=C\c3cccc([N+](=O)[O-])c3)c2C#N)cc1,34.1%,56.8%,50%,23.4%,28%,25.1%,32.1%,27.5%,81%,61.3%,38.7%,30.3%,-14% (active),45.1%,8.23% (active),40.5%,71.1%,67.5%,18.8%,67.5%
Clc1cccc(Cl)c1C(Nc1nc2ccccc2s1)Nc1nc2ccccc2s1,131%,79.6%,123%,104%,104%,105%,143%,93.6%,102%,122%,83.6%,108%,80.8%,99.1%,94.7%,74.2%,88.4%,95.7%,86.1%,109%
CCOC(=O)/C=C/c1cc2cc(-c3csc4ccccc34)ccc2[nH]1,89.5%,25.4%,76.9%,56.9%,83.4%,74.8%,64.6%,77.6%,69.5%,68.1%,56.8%,21.9%,97.5%,101%,78.2%,62%,87.6%,67.5%,64.7%,104%
Cc1c(Cl)cc(-n2c(=O)c3ccccc3c3ccccc3c2=O)cc1Cl,121%,106%,90.5%,84.2%,123%,105%,102%,110%,104%,93%,110%,103%,89.9%,104%,102%,82%,107%,92.6%,95.2%,117%
O=C1/C(=C\c2c[nH]c3ccccc23)c2ccccc2N1c1c(Cl)cccc1Cl,14.5%,-0.66% (active),-16.8% (active),-2.7% (active),-43.5% (active),23.7%,-47.9% (active),-59.9% (active),23.6%,-86.3% (active),5.59% (active),-29.6% (active),39.2%,37%,-34% (active),2.68% (active),-39.2% (active),-58.6% (active),-100% (active),-30.6% (active)
O=C1/C(=C\c2cccnc2)SC(=S)N1CCc1ccc(O)cc1,16.6%,36%,79.6%,47.1%,25.1%,68.5%,94%,23.2%,38.9%,60.2%,19.2%,105%,-4.79% (active),82.5%,68.3%,42.2%,90.1%,59.9%,17.4%,71%
